Results filed as inconclusive are left out. A number with no mark means an inactive call. Activity calls are given as the source filed them. Calls come from the whole dose curve; as a rule, active = well fitted curve in the direction sought with a large enough effect in the repeat runs; inconclusive = weak or mixed curves; inactive = no such curve, though single readings can be large; an effect the other way counts as inactive or inconclusive.
What follows are compounds tested against Nuclear receptor subfamily 1 group I member 2 (Homo sapiens) (UniProt O75469) (assay: Human pregnane X receptor (PXR) activation by small molecules, qHTS assay (AID 1346985; note: nearly all actives have a fitted effect of over 40% in size)). Settings: DPX-2 HepG2 CYP3A4-luciferase, 24 h; series mostly up to 38.3 µM; activation: at the top concentration.
Procedure, shortened: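 DPX-2 cells (HepG2 co-transfected with a PXR response element and a CYP3A4-promoter luciferase construct) were seeded at 2,000 per well, rested 5 hr at 37C, then exposed to DMSO-dissolved compounds for 24 hr. Activation was read as luciferase luminescence.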
In the case of `O=C(O)CCc1nc(-c2ccccc2)c(-c2ccccc2)o1`, the “activation” value is reported as 5.4%.
For `O=C1C(=O)c2ccccc2C(O)=C1C1CCC(c2ccc(Cl)cc2)CC1` (stereo not given), the “activation” value was -8.75% [at 17.1 µM].
In the case of `CC1(CN2CCC(n3c(=O)[nH]c4ccccc43)CC2)OCc2ccccc2-n2cccc21` (stereo not given), the Potency is reported as 4.47 µM (active).
In the case of `CC1(C)O[C@@H]2C[C@H]3[C@@H]4C[C@H](F)C5=CC(=O)C=C[C@]5(C)[C@H]4[C@@H](O)C[C@]3(C)[C@]2(C(=O)CO)O1`, the “activation” value is reported as 22% [at 17.1 µM].
In the case of `Cc1[nH]cnc1CN1CCc2c(c3ccccc3n2C)C1=O`, the “activation” value is reported as 1.11%.
In the case of `CN1CCCN=C1COC(=O)C(O)(c1ccccc1)C1CCCCC1` (stereo not given), the “activation” value is reported as 19.3%.
In the case of `COc1ccccc1N1CCN(CCCCNC(=O)c2ccc(-c3ccc(C(C)=O)cc3)cc2)CC1`, the “activation” value is reported as 5.59%.
With `CCOC(C)=O` the “activation” value was 3.51%.

These compounds were tested against Cytochrome P450 2D6 (Homo sapiens) (UniProt P10635) (assay: Cytochrome P450 Family 2 Subfamily D Member 6 (CYP2D6) small molecule antagonists: luciferase reporter qHTS assay (AID 1671196; note: nearly all actives have a fitted effect of over 50% in size)). Settings: P450-Glo CYP2D6 enzyme assay, luciferin luminescence, 1 h; series mostly up to 115 µM; activity change, negative = inhibition: at the top concentration.
Sequence of Cytochrome P450 2D6 (Homo sapiens) (P10635 whole entry, looked up): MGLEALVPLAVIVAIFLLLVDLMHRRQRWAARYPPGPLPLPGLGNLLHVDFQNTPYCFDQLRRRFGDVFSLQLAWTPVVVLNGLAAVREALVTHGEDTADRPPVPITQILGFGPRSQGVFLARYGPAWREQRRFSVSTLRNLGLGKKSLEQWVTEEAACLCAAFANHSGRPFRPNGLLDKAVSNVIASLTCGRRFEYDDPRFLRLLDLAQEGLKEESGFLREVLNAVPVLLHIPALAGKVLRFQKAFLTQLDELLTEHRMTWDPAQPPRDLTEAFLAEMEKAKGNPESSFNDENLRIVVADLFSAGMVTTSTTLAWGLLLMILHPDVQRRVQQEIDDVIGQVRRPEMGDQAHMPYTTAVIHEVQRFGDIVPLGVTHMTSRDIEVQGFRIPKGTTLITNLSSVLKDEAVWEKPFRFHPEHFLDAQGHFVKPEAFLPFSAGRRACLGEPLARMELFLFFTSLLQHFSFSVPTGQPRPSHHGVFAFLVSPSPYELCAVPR
Procedure, shortened: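 P450-Glo format: CYP2D6 converts a proluciferin substrate to luciferin in an NADPH-driven reaction lasting 1 h at room temperature. Light output, proportional to CYP2D6 activity, reflects interference by test chemicals.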
In the case of `CCCCN1CCCC1C(=O)Nc1c(C)cc(C)cc1C` (stereo not given), the Potency is reported as 3.09 µM (active).
For `CC(CO)CO`, the “activity change, negative = inhibition” value was -5.7%.
With `COc1cc(C(=O)NC2CCN(C)CC2)ccc1Nc1ncc2c(n1)N(C1CCCC1)CC(F)(F)C(=O)N2C` the “activity change, negative = inhibition” value was -28.5%.
In the case of `CC(C)C[C@H](NC(=O)[C@H](CCc1ccccc1)NC(=O)CN1CCOCC1)C(=O)N[C@@H](Cc1ccccc1)C(=O)N[C@@H](CC(C)C)C(=O)[C@@]1(C)CO1`, the “activity change, negative = inhibition” value is reported as -8.93% [at 53 µM].
For `COc1cc(Nc2c(C#N)cnc3cc(OCCCN4CCN(C)CC4)c(OC)cc23)c(Cl)cc1Cl`, the “activity change, negative = inhibition” value was -22.2% [at 53 µM].
With `O=C(O)CCc1nc(-c2ccccc2)c(-c2ccccc2)o1` the “activity change, negative = inhibition” value was -22.4% [at 53 µM].
For `O=C1C(=O)c2ccccc2C(O)=C1C1CCC(c2ccc(Cl)cc2)CC1` (stereo not given), the “activity change, negative = inhibition” value was 0.944% [at 53 µM].
In the case of `C=CC(=O)[O-].C=CC(=O)[O-].[Zn+2]`, the Potency is reported as 34.8 µM (active).
With `c1ccc(C[n+]2cccc3ccccc32)cc1` the Potency was 3.17 µM (active).
In the case of `C(=C\c1ccccc1)/c1ccccc1`, the “activity change, negative = inhibition” value is reported as -9.99%.
In the case of `CCC1CO1` (stereo not given), the “activity change, negative = inhibition” value is reported as -13.5%.
In the case of `CC1(CN2CCC(n3c(=O)[nH]c4ccccc43)CC2)OCc2ccccc2-n2cccc21` (stereo not given), the Potency is reported as 2.45 µM (active).
For `Brc1cc2ccccc2c2ccccc12`, the “activity change, negative = inhibition” value was -18.2%.
`O=c1cc(-c2ccccc2)oc2ccc3ccccc3c12` was tested, and the Potency was 5.64 µM (active).
`CCOC(=O)c1ccc(O)c(O)c1` was tested, and the “activity change, negative = inhibition” value was -7.99% [at 53 µM].
For `O=[N+]([O-])c1ccc(O/N=C/c2cc(Br)c(O)c(Br)c2)c([N+](=O)[O-])c1`, the “activity change, negative = inhibition” value was -25.4%.
With `O=[N+]([O-])c1ccc(Nc2ccc(Nc3ccccc3)c(S(=O)(=O)O)c2)c([N+](=O)[O-])c1` the “activity change, negative = inhibition” value was -6.16%.
With `CN1CCCN=C1COC(=O)C(O)(c1ccccc1)C1CCCCC1` (stereo not given) the Potency was 0.617 µM (active).
`COC(=O)[C@H]1[C@H]2C[C@@H]3c4[nH]c5cc(OC)ccc5c4CCN3C[C@H]2C[C@@H](OC(=O)/C=C/c2ccc(O)c(OC)c2)[C@@H]1OC` was tested, and the “activity change, negative = inhibition” value was -22.2% [at 53 µM].
In the case of `O=C1CCCCCCCCCCOCCCCO1`, the “activity change, negative = inhibition” value is reported as -10.9%.
In the case of `NC1[C@H]2CN(c3nc4c(cc3F)c(=O)c(C(=O)O)cn4-c3ccc(F)cc3F)C[C@@H]12` (stereo not given in full), the “activity change, negative = inhibition” value is reported as 1.82% [at 53 µM].
`Cc1cc(C)cc(N)c1` was tested, and the Potency was 5.09 µM (active).
With `CCCCC(CC)COP(=O)(O)O` (stereo not given) the “activity change, negative = inhibition” value was -17.3%.
With `COc1ccccc1N1CCN(CCCCNC(=O)c2ccc(-c3ccc(C(C)=O)cc3)cc2)CC1` the Potency was 2.19 µM (active).
For `Cc1cc(O)ccc1O`, the “activity change, negative = inhibition” value was -13.9%.
`CO/N=C(/C(=O)N[C@@H]1C(=O)N2C(C(=O)O)=C(COC(N)=O)CS[C@H]12)c1ccco1` was tested, and the “activity change, negative = inhibition” value was -14.8%.
With `CCOC(C)=O` the “activity change, negative = inhibition” value was -3.25%.

Source: PubChem BioAssay (Tox21)
% is set by controls: 0 for no effect and ±100 for the full control effect; potency is the fitted concentration of half-maximal effect.
